Out of some 48,000 compounds screened, about 13,000 (27%) showed an effect of 50% or more. The list shows a part of the results.
system: Wolbachia pipientis; experiment: Anti-Wolbachia Cell-Based Screen; format: functional; set-up: scale not given: in the data most compounds retested in dose-response had high values; details: 5 µM

Compared with `Cc1cc(CN(C)C(=O)c2ccc(F)cc2Br)no1`, `Cc1cc(CC(C)NC(=O)COc2ccc(F)cc2F)[nH]n1` (stereo not given) is higher in “Percent Effect” value: -8.681% for the first, 17.04% for the second.

Compared with `Cc1cc(=O)[nH]c(NCCNC(=O)C(c2ccc(F)cc2)N(C)C)n1` (stereo not given), `O=C(c1cc(=O)[nH]c(=O)[nH]1)N1CCCCC1c1ccc(F)cc1` (stereo not given) is lower in “Percent Effect” value: 1.725% for the first, -19.12% for the second.

Compared with `Cc1nc(CN2CCN(C(=O)CC(C)(C)c3ccccc3)CC2)no1`, `Cc1nc(CN2CCCN(Cc3nc4c(F)cccc4[nH]3)CC2)no1` is higher in “Percent Effect” value: 6.376% for the first, 93.2% for the second.

Going from `CCc1nc(CN2CCCC(Nc3ncnc4ccsc34)C2)no1` (stereo not given) to `Cc1nc(CN(C)C2CCN(Cc3nc4c(F)cccc4[nH]3)C2)no1` (stereo not given), the “Percent Effect” value rises from 25.2% to 95.7%.

Compared with `O=C(O)C(F)(F)F.O=S(=O)(C1CC1)N1CCC2(CC1)CN(Cc1nccs1)CCO2`, `CC(C)CN1C[C@@H]2C(=O)N(C)C3(CCN(C(=O)C(C)C)CC3)[C@@H]2C1.O=C(O)C(F)(F)F` is higher in “Percent Effect” value: 4.912% for the first, 15.99% for the second.

Going from `CCNC(=O)N1CCC(NC(=O)NCCc2ccc(C)cc2C)C1` (stereo not given) to `Cc1ccc(C(=O)NCCC2CN(C3CCCC3)CCO2)c(C)c1` (stereo not given), the “Percent Effect” value rises from 5.947% to 105.7%.

First: COCCN1CC(c2nc(CSC)no2)CCC1=O (stereo not given)
Second: COCCc1noc(-c2ccc(-c3ccc(N)nc3)nc2)n1
The “Percent Effect” value of the first is higher: 7.021% for the first, 3.848% for the second.

Going from `CCc1nccn1C1CCCN(C(=O)c2ccc(C(N)=O)cn2)C1` (stereo not given) to `CCc1nccn1C1CCCN(C(=O)c2ccc3nnc(C)n3c2)C1` (stereo not given), the “Percent Effect” value rises from 6.395% to 92.62%.

Compared with `CCc1nccn1C1CCCN(C(=O)c2ccc3[nH]c(=O)[nH]c3c2)C1` (stereo not given), `Cc1nccn1C1CCCN(C(=O)c2ccc3nnc(C)n3c2)C1` (stereo not given) is higher in “Percent Effect” value: 0.4559% for the first, 98.33% for the second.

Compared with `Cc1nc(C)c(C(=O)N2CCc3c(Cl)cccc32)o1`, `Cc1cnc(CN(C)C2CCN(Cc3nc4c(F)cccc4[nH]3)C2)o1` (stereo not given) is higher in “Percent Effect” value: -6.606% for the first, 88.38% for the second.

Going from `CCc1ncc2c(n1)CN(Cc1nc3c(F)cccc3[nH]1)CC2` to `Cc1ncc2c(n1)CN(Cc1nc3c(F)cccc3[nH]1)CC2`, the “Percent Effect” value rises from -2.409% to -1.881%.

Compared with `Cc1cnc(CN(C)C2CCN(Cc3nc4ccccc4n3C)C2)o1` (stereo not given), `CNC(=O)c1cccc(CN2CCC(N(C)Cc3ncc(C)o3)C2)c1` (stereo not given) is higher in “Percent Effect” value: 4.653% for the first, 18.32% for the second.

First: Cc1sc2nc(C(F)(F)F)nc(N3CCN(S(C)(=O)=O)CC3)c2c1C
Second: Cc1nn(C)c(C)c1C(=O)N1CCN(C(=O)CC2CCCCC2)CC1
The “Percent Effect” value of the first is higher: 0.8403% for the first, -14.94% for the second.

Going from `O=C1NC(c2ccccc2)=N[C@@]12CC[C@@H]1CN(Cc3ccco3)C[C@@H]12` to `CN1C(=O)CC(c2ccccc2)C12CCN(C(=O)c1ccc[nH]1)CC2` (stereo not given), the “Percent Effect” value falls from 9.656% to -3.808%.

Compared with `CCOc1ccc(NC(=O)c2[nH]c(C)cc2C)cc1CO`, `COCCCn1cnnc1C(C)NC(=O)c1[nH]c2ccc(C)cc2c1C` (stereo not given) is higher in “Percent Effect” value: -6.246% for the first, 21.75% for the second.

Compared with `O=C(NCC1(CO)CC1)c1cccc2ccccc12`, `Cn1c(C(=O)NCC2(N)CCCC2)cc2ccccc21` is higher in “Percent Effect” value: -22.57% for the first, 105.3% for the second.

First: Cc1nc(C)n(C2CCCN(C(=O)c3cc4ccccc4n3C)C2)n1 (stereo not given)
Second: CNC(=O)c1cc2ccccc2n1C
The “Percent Effect” value of the first is lower: 8.769% for the first, 113.9% for the second.

Compared with `COCCn1c(C(=O)NCC(C)C(=O)O)cc2ccccc21` (stereo not given), `CNC(=O)c1ccc(-c2ccccc2)n1C` is lower in “Percent Effect” value: 18.09% for the first, -8.126% for the second.

First: CC(C)NC(=O)c1n[nH]c(-n2cnnc2)n1
Second: COC(=O)N1CCC2(CC1)N=C(CCC(C)C)NC2=O
The “Percent Effect” value of the first is lower: -2.794% for the first, -0.8032% for the second.

Compared with `Cc1cc(C)nc(Nc2cccc(C3CCCN(CCO)C3)n2)n1` (stereo not given), `Cc1cc(C)nc(Nc2cccc(C3CCCN(CC4CC4)C3)n2)n1` (stereo not given) is higher in “Percent Effect” value: 75.7% for the first, 109.6% for the second.

First: CNc1nc(C)cc(NC2CCCN(C3Cc4ccccc4C3)C2)n1 (stereo not given)
Second: CNc1cc(C)nc(NC2CCCN(C3Cc4ccccc4C3)C2)n1 (stereo not given)
The “Percent Effect” value of the first is higher: 43.21% for the first, 9.514% for the second.

First: Cc1cc(C)nc(Nc2cccc(C3CCCN(C)C3)n2)n1.O=CO (stereo not given)
Second: Cc1cc(C)nc(Nc2cccc(C3CCCN(C(C)C)C3)n2)n1 (stereo not given)
The “Percent Effect” value of the first is lower: -4.261% for the first, 76.23% for the second.

Going from `CN(C(=O)NCc1ccncc1)C1CCN(c2ccccc2)C1=O` (stereo not given) to `Cc1ccc(F)c(OC2(C(=O)O)CCN(C(=O)c3ccccc3)CC2)c1`, the “Percent Effect” value falls from -1.353% to -18.21%.

Compared with `O=c1nc(SCc2ccc(Cl)cc2)c2c(n1CCO)CCC2`, `Cc1nc(-c2ccsc2)ccc1C(=O)NCCC1CCCO1` (stereo not given) is lower in “Percent Effect” value: 7.751% for the first, -16.18% for the second.

First: CN(CCc1nc(-c2cccc(Cl)c2)no1)CCn1cccn1
Second: CN(C)C1CCCN(Cc2cccc(Cn3cccn3)c2)CC1 (stereo not given)
The “Percent Effect” value of the first is higher: 14.68% for the first, -12.17% for the second.

Compared with `COc1ccc(Cl)cc1NCC(=O)NCCNc1cnccn1`, `COc1ccc(Cl)cc1NCCC(=O)NCCNc1cnccn1` is higher in “Percent Effect” value: 7.849% for the first, 93.92% for the second.

Compared with `Cc1ncsc1C(=O)NCCNc1cnccn1`, `O=C(NCCNc1cnccn1)c1scnc1Cl` is lower in “Percent Effect” value: 4.216% for the first, 1.056% for the second.

Compared with `COc1ccc(Cl)cc1C(=O)NCCNc1cnccn1`, `COc1ccc(Cl)cc1NC(=O)CCNc1ccc(C#N)cn1` is lower in “Percent Effect” value: 117.3% for the first, -1.327% for the second.

Going from `NC(=O)C(Nc1cccc(CO)c1)c1ccc(Br)cc1` (stereo not given) to `CCCC(=O)N(C)Cc1cccc(OC(C)C)c1`, the “Percent Effect” value rises from -1.327% to 0.3075%.

Compared with `CCCn1ccnc1CNC(=O)C1COc2cc(OC)ccc2C1` (stereo not given), `NC(=O)Cn1ccnc1C1CCCN(Cc2nc3ccccc3s2)C1` (stereo not given) is higher in “Percent Effect” value: -6.706% for the first, 1.02% for the second.

First: CC(C)CC(=O)N1CCC2(CC1)[C@@H]1CN(C(=O)N(C)C)C[C@@H]1C(=O)N2C
Second: CC(C)C(=O)N1CCC2(CC1)[C@@H]1CN(C(=O)N(C)C)C[C@@H]1C(=O)N2C
The “Percent Effect” value of the first is lower: -15.87% for the first, 11.68% for the second.

Going from `CCOC(=O)[C@H]1[C@@H](O)C(=O)N(C)C12CCN(C(=O)OC)CC2` to `CCOC(=O)[C@@H]1[C@@H](O)C(=O)N(C)C12CCN(C(=O)OC)CC2`, the “Percent Effect” value falls from 97.39% to 81.26%.

First: CCOC(=O)[C@H]1[C@@H](O)C(=O)N(C)C12CCN(C(=O)CC(C)C)CC2
Second: CCOC(=O)[C@H]1[C@@H](O)C(=O)N(C)C12CCN(C(=O)CC(C)(C)C)CC2
The “Percent Effect” value of the first is higher: 122.2% for the first, 89.62% for the second.

First: CC(C)NC(=O)N1CCC2(CC1)[C@@H]1CN(C(=O)N(C)C)C[C@@H]1C(=O)N2C
Second: CC(=O)N1CCC2(CC1)[C@@H]1CN(C(=O)N(C)C)C[C@@H]1C(=O)N2C
The “Percent Effect” value of the first is lower: -31.71% for the first, -8.179% for the second.

Going from `CC(C)CC(=O)N1CCC2(CC1)NC(=O)[C@H]1CN(C(=O)N(C)C)C[C@H]12` to `CC(=O)N1C[C@@H]2C(=O)N(C)C3(CCN(C(=O)C(C)C)CC3)[C@@H]2C1`, the “Percent Effect” value rises from -16.51% to -11.94%.

Going from `COc1cc(C)c(CN2CCC3(CC2)C(C(=O)O)CC(=O)N3C)cc1C` (stereo not given) to `CCOC(=O)[C@H]1[C@@H](O)C(=O)N(C)C12CCN(S(=O)(=O)CC)CC2`, the “Percent Effect” value rises from 7.232% to 107.6%.

Going from `CCOC(=O)[C@H]1[C@@H](O)C(=O)N(C)C12CCN(C(=O)C(CC)CC)CC2` to `CCOC(=O)[C@@H]1[C@@H](OC)C(=O)N(C)C12CCN(C(=O)C(CC)CC)CC2`, the “Percent Effect” value rises from 87.69% to 108.6%.

First: CCN1CCC(CC(=O)N[C@H](C(=O)O)c2cccc(F)c2F)CC1
Second: CCOCCNCC1CCN(CCO)CC1
The “Percent Effect” value of the first is higher: 0.01063% for the first, -14.57% for the second.

Compared with `CCOC(=O)[C@@H]1[C@@H](O)C(=O)N(C)C12CCN(C(=O)c1ccco1)CC2`, `CCOC(=O)[C@H]1[C@@H](O)C(=O)N(C)C12CCN(C(=O)c1ccccc1)CC2` is higher in “Percent Effect” value: 104.5% for the first, 113.3% for the second.

First: CC(C)(C)CC(=O)N1CCC(n2cc(C3(O)CCCC3)nn2)CC1
Second: CCOCC(O)CN1CCN(C(=O)CC(C)(C)C)CC1 (stereo not given)
The “Percent Effect” value of the first is higher: 20.32% for the first, 2.808% for the second.

Going from `O=C(c1ccco1)N1CCC2(CC1)C(=O)NCCN2CC1CC1` to `CCN1CC2(CC1=O)CN(C(C)=O)CCN(C(=O)c1ccco1)C2` (stereo not given), the “Percent Effect” value rises from 0.967% to 6.232%.

Compared with `CCOC(=O)N1CCC2(CC1)N=C(CCC(C)C)NC2=O`, `CCOC(=O)[C@H]1[C@@H](O)C(=O)N(C)C12CCN(C(=O)OCC)CC2` is higher in “Percent Effect” value: 0.1534% for the first, 113.4% for the second.

First: N#Cc1cccnc1NCc1ccc(S(=O)(=O)NC2CC2)cc1
Second: N#Cc1cc(F)ccc1CN1CCCCC1Cn1cncn1 (stereo not given)
The “Percent Effect” value of the first is lower: -3.149% for the first, 7.796% for the second.

First: O=C(Nc1ccccc1Cn1cncn1)C1CCN(C2CCCCC2)C1 (stereo not given)
Second: CC(=O)N1CCC(N2CCOC(CC3CCCCC3)C2)CC1 (stereo not given)
The “Percent Effect” value of the first is higher: -3.545% for the first, -12.42% for the second.

First: CCOC(=O)[C@H]1[C@@H](O)C(=O)N(C)C12CCN(C(=O)CC1CCCC1)CC2
Second: COCCC1COC2(CCN(C(=O)CC3CCCC3)CC2)C1 (stereo not given)
The “Percent Effect” value of the first is higher: 108.5% for the first, -6.475% for the second.

Going from `CCS(=O)(=O)N1CCC2(CCCC(=O)N2C)CC1` to `CC(C)N(C)S(=O)(=O)N1CCCC1C(=O)N1CCSCC1` (stereo not given), the “Percent Effect” value falls from 1.174% to -16.03%.

Going from `CCOC(=O)C1CN(S(=O)(=O)CC)Cc2ncn(CC)c21` (stereo not given) to `CCCn1c(C)c(CC(=O)NC)c2c1CC(C)(C)CC2=O`, the “Percent Effect” value falls from 10.83% to -16.12%.

First: OC[C@H]1CN(Cc2c(Cl)cncc2Cl)C[C@H]1CN1CCCC1
Second: O=C(NCCC1CN(C2CCCC2)CCO1)c1cc(=O)[nH]c(=O)[nH]1 (stereo not given)
The “Percent Effect” value of the first is lower: -2.945% for the first, 90.1% for the second.

Going from `Cc1ccc(C(=O)NCC(O)CN2CCCC2=O)c(C)c1` (stereo not given) to `O=C(NCCC1CCCO1)c1ccccc1N1CCOCC1` (stereo not given), the “Percent Effect” value falls from -3.657% to -10.37%.

Going from `Cc1nc[nH]c1CN1CCOC(CCNC(=O)c2ccsc2)C1` (stereo not given) to `O=C(NCCC1CN(C2CCCC2)CCO1)c1c[nH]c(=O)[nH]c1=O` (stereo not given), the “Percent Effect” value rises from 3.165% to 104.1%.

From ChEMBL document CHEMBL3988442, “University of Dundee, Small-Polar-MMV Screening Library” (2021)
